Active and inactive are the calls of the source.
Key:
[1] = probe aNog binding to arrayed compounds – biochemical, biotinylated probe, 635/667 nm fluorescence, primary screen (AID 1115); conditions: small-molecule microarray, higher = more signal;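 further: probe is biotinylated aNog protein used at 0.15 µg/mL for 1 h at 4 C; z-score combines 667 nm fluorescence of each spot with its signal to noise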
[2] = biological target: Torsin-1A-interacting protein 1 (Homo sapiens) (UniProt Q5JTV8); experiment: compound microarray binding of lysate hLAP1 – cell lysate, small-molecule microarray, COS7 lysate, 635/667 nm fluorescence, primary screen (AID 1116); conditions: 635 nm fluorescence, higher = more signal
Chain of Torsin-1A-interacting protein 1 (Homo sapiens) (Q5JTV8 whole entry, looked up): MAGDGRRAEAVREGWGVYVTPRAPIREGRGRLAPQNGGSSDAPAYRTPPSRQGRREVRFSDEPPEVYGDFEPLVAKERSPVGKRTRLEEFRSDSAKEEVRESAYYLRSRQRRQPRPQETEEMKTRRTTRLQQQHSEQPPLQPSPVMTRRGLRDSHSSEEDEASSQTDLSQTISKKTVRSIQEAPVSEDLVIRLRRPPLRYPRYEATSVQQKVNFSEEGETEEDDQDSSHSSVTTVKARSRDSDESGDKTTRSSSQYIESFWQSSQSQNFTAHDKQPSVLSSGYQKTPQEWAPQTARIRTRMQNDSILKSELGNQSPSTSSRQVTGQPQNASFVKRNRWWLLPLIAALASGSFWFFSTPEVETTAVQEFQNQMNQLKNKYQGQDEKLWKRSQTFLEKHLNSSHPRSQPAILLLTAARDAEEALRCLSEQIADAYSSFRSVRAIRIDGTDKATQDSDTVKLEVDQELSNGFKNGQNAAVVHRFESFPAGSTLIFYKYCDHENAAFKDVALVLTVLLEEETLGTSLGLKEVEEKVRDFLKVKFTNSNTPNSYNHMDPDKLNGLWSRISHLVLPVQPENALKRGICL

Albumin (Bos taurus) = Albumin (Bos taurus) (UniProt P02769); experiment: compounds binding labelled BSA control protein – biochemical, small-molecule microarray, Alexa647 label, 635/667 nm fluorescence, artefact control for SMM control protein annotation, profiling panel (AID 1118); conditions: BSA-A647 binding, fluorescence 635 nm, higher = more signal;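 further: score merges 667 nm emission intensity and signal-to-noise per printed compound spot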
Chain of Albumin (Bos taurus) (P02769 whole entry, looked up): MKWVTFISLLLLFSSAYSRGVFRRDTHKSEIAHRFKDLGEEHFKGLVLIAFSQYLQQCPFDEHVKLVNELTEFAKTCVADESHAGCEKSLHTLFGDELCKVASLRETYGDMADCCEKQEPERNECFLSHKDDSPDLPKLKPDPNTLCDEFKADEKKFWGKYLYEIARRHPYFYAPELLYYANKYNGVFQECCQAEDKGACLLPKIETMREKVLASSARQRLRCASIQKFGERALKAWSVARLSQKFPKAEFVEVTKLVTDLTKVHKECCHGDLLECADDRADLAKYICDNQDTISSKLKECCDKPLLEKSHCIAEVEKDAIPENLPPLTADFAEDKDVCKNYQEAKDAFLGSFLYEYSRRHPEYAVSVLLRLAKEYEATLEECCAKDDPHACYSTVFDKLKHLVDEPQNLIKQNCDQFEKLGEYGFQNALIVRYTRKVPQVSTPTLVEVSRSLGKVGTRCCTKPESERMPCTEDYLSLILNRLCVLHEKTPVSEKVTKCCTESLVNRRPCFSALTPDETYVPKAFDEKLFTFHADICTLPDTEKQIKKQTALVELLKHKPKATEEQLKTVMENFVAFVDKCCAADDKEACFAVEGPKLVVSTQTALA

[3] = probe aXIP binding to arrayed compounds – biochemical, NeuroSMM set, 635/667 nm fluorescence, primary screen (AID 1119); conditions: small-molecule microarray, higher = more signal, called active from +8 up or from −8 down;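 further: probe is the protein aXip251-270 applied at 1 µg/mL to compound-printed slides; binding of probe to printed compounds measured as 667 nm fluorescence plus signal to noise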
[4] = probe aNOTCH3 binding on compound microarray – biochemical, small-molecule microarray, 635/667 nm fluorescence, primary screen (AID 1120); conditions: higher = more signal;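 further: probe is a biotin-tagged antibody raised against NOTCH3 rather than NOTCH3 protein; score merges spot fluorescence near 667 nm with spot signal to noise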
[5] = probe aNOTCH2 binding on compound microarray – biochemical, small-molecule microarray, 635/667 nm fluorescence, primary screen (AID 1121); conditions: higher = more signal;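 further: score merges feature fluorescence read at 667 nm with its signal to noise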
[6] = biological target: Carbonic anhydrase 2 (Homo sapiens) (UniProt P00918); experiment: compounds binding carbonic anhydrase 2 – biochemical, small-molecule microarray, Alexa647-labelled CAII, profiling panel (AID 1122); conditions: CAII-A647 binding fluorescence, higher = more signal
[7] = COS7 lysate on small-molecule microarray, probe aHis, 635 nm (AID 1123); conditions: COS7 cell lysate, fluorescence, higher = more signal;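 further: z-score combines 667nm fluorescence intensity with signal-to-noise per printed compound spot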
[8] = probe aLAP1 signal on lysate-treated microarray – cell lysate, small-molecule microarray, COS7 lysate, primary screen (AID 1124); conditions: probe aLAP1, fluorescence, higher = more signal;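 further: lysate comes from COS7 cells expressing LAP1 and is applied at 0.3 µg/mL; score merges spot fluorescence near 667 nm with signal-to-noise over triplicate slides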
Sam68 (KHDRBS1) = experiment: compounds binding KHDRBS1 protein – biochemical, small-molecule microarray, 635 nm fluorescence, primary screen (AID 1125); conditions: higher = more signal;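 further: score merges 667 nm channel intensity with signal to noise over triplicate slides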
[9] = system: Chordin-like protein 2 (CHRDL2); experiment: compounds binding chordin-like 2 – biochemical, small-molecule microarray, 635 nm fluorescence, primary screen (AID 1126); conditions: fluorescence 635 nm, higher = more signal;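 further: printed compound slides probed with Chrdl2 protein at 4 µg/mL for 1 h at 4 C; score merges 667 nm emission intensity with signal to noise over three replicate slides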
[10] = biological target: Concanavalin-A (Canavalia ensiformis) (UniProt P02866); experiment: compounds binding concanavalin A lectin – biochemical, small-molecule microarray, Alexa647 label, 635 nm, artefact control for SMM control protein annotation, primary screen (AID 1127); conditions: ConA-A647 binding fluorescence, higher = more signal;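 further: z combines 667 nm emission intensity with signal-to-noise across three replicate slides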
Chain of Concanavalin-A (Canavalia ensiformis) (P02866 whole entry, looked up): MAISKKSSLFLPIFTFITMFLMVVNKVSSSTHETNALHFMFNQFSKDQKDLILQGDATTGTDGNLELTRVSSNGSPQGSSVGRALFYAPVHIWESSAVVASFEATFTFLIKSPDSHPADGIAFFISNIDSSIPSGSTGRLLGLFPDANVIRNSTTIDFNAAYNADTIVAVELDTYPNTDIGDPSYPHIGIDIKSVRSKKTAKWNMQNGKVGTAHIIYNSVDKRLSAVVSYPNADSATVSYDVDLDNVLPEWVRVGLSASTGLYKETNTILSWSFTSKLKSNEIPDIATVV

[11] = compounds binding Alexa647 anti-His antibody – biochemical, small-molecule microarray, 635 nm fluorescence, artefact control for SMM control protein annotation, primary screen (AID 1128); conditions: higher = more signal;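 further: score merges feature fluorescence with signal-to-noise for each printed compound spot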
[12] = system: Human papillomavirus type 1a E7 protein (residues 1-88); experiment: HPV1a E7 small-molecule binders, primary screen, biochemical, small-molecule microarray, residues 1-88, 635 nm (AID 1129); conditions: small-molecule microarray binding, fluorescence 635 nm; higher = more signal
[13] = biological target: Focal adhesion kinase 1 (Homo sapiens) (UniProt Q05397); experiment: PTK2 protein binding on printed compound slides – biochemical, small-molecule microarray, 635/667 nm fluorescence, BSA, DTT, primary screen (AID 1130); conditions: 635 nm fluorescence, higher = more signal;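 further: composite of spot emission at 667 nm and signal to noise over triplicate slides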
Chain of Focal adhesion kinase 1 (Homo sapiens) (Q05397 whole entry, looked up): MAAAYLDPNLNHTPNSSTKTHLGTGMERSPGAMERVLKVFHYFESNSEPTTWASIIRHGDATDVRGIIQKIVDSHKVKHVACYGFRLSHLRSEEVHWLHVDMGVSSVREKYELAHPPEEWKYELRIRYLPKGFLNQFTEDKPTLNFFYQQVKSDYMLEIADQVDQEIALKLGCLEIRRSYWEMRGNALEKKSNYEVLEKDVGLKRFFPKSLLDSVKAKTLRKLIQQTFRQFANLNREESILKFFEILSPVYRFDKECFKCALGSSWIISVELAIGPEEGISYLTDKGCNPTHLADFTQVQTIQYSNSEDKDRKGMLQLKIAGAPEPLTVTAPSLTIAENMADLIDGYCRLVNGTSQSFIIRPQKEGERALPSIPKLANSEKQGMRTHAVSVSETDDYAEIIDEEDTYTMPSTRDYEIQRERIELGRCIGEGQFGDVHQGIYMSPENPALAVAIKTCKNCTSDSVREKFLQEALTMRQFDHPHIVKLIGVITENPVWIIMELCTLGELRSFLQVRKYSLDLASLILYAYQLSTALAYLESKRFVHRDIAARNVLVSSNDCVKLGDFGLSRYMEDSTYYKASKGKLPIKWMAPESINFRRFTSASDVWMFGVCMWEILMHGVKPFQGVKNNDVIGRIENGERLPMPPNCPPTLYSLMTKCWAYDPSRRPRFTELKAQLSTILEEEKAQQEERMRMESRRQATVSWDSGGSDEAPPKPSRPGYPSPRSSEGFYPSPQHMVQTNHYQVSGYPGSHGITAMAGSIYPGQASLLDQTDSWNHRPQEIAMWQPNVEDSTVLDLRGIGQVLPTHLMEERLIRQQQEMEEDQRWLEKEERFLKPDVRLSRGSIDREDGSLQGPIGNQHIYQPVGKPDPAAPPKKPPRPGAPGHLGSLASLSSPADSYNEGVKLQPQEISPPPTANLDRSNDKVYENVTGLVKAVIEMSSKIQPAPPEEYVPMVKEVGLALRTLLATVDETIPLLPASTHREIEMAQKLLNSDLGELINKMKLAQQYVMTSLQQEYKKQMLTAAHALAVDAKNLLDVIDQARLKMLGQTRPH

[14] = system: Fibrinogen (Alexa647-labelled); experiment: Alexa647-fibrinogen binding to printed small molecules – biochemical, small-molecule microarray, 635/667 nm fluorescence, artefact control for SMM control-protein annotation, profiling panel (AID 1131); conditions: fibrinogen-A647 binding fluorescence, higher = more signal;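 further: z-score merges 667 nm fluorescence with per-spot signal-to-noise over triplicate slides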
[15] = biological target: Follistatin (Homo sapiens) (UniProt P19883); experiment: FST protein binding to printed compounds – biochemical, small-molecule microarray, 635/667 nm fluorescence, primary screen (AID 1132); conditions: 635 nm fluorescence, higher = more signal
Chain of Follistatin (Homo sapiens) (P19883 whole entry, looked up): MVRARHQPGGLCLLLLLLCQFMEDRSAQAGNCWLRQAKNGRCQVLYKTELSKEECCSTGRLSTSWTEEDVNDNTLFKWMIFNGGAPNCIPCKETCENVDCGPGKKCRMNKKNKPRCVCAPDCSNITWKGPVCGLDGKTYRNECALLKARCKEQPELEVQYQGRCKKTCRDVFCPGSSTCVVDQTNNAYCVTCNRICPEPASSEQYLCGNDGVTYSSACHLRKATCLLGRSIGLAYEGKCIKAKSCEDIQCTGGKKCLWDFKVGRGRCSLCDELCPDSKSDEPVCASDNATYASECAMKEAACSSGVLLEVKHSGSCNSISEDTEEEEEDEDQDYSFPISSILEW

[16] = biological target: Fibroblast growth factor 2 (Homo sapiens) (UniProt P09038); experiment: basic fibroblast growth factor binding to printed compounds – biochemical, small-molecule microarray, 635/667 nm fluorescence, primary screen (AID 1133); conditions: FGF2, fluorescence 635/667, higher = more signal
Chain of Fibroblast growth factor 2 (Homo sapiens) (P09038 whole entry, looked up): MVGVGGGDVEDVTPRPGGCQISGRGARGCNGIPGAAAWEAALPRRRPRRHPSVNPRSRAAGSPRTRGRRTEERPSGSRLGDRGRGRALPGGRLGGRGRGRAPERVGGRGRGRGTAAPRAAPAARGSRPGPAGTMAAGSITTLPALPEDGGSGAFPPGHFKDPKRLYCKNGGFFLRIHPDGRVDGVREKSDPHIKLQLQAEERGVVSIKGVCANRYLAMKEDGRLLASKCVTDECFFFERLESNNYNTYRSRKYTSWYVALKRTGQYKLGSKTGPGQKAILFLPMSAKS

[17] = JC-1 mitochondrial potential readout, lung cancer cells – cell-based, A549, JC-1 fluorescence, basal, 24 h, 100 nL, profiling panel (AID 1138); conditions: higher = more signal;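 further: A549 lung adenocarcinoma cells under basal conditions with no added stimulus; test concentration not given here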
Lefty1 = Lefty1 protein binding to printed compounds – biochemical, small-molecule microarray, 635/667 nm fluorescence, primary screen (AID 1139); conditions: fluorescence 635/667, higher = more signal

Row | Compound | composite z-score [1] | composite z-score [2] | composite z-score (Albumin (Bos taurus)) | composite Z-score [3] | composite z-score [4] | composite z-score [5] | composite z-score [6] | composite z-score [7] | composite z-score [8] | composite z-score (Sam68 (KHDRBS1)) | composite z-score [9] | composite z-score [10] | composite z-score [11] | composite z-score [12] | composite z-score [13] | composite z-score [14] | composite z-score [15] | composite z-score [16] | z-score [17] | composite z-score (Lefty1)
1 | COc1ccc([Si](C)(C)[C@H]2[C@H](CC(=O)N(CCO)Cc3ccccc3)O[C@@]3(C(=O)N(Cc4ccc(N5CCOC5=O)cc4)c4ccccc43)[C@@H]2C)cc1 | 0.473 | 0.639 | -0.604 | 0.989 (inactive) | -0.0044 | -0.168 | 0.393 | 0.704 | 0.0474 | 0.641 | 0.457 | 1.06 | 0.845 | 0.0593 | 0.16 | 0.474 | 0.878 | 0.66 | 0.784 | 1.13
2 | C=C(/C(=C/C[C@H](OC(C)=O)c1cccc(OCCO)c1)c1cc(C(=O)OC)ccc1OC)C(C)C | 0.209 | 0.19 | 0.103 | 0.307 (inactive) | -0.0918 | -0.126 | 0.38 | 0.866 | 0.172 | 0.177 | -0.767 | -0.319 | -0.604 | -0.389 | 0.445 | -0.624 | -0.288 | -0.0132 | 3.18 | -0.0603
3 | O=C1N(CCS(=O)(=O)c2ccccc2)Cc2ccccc2[C@@H]2OC(c3ccc(OCCCO)cc3)=N[C@]12Cc1ccccc1 | 0.998 | 1.16 | -0.0444 | 1.83 (inactive) | 0.165 | 0.0042 | 0.742 | 2.84 | 0.599 | 1.29 | 0.286 | 1.13 | 3.33 | 1.27 | 0.526 | 0.988 | 1.34 | 1.68 | -0.0106 | 1.1
4 | Cc1ccc(S[C@]2(C(=O)NC3CC3)CC(=O)N(Cc3ccccc3C(F)(F)F)[C@@H]2c2ccc(CO)cc2I)cc1 | 0.568 | 0.955 | -1.2 | -0.275 (inactive) | -0.0311 | -0.0708 | 0.653 | 0.898 | 0.417 | 0.547 | -0.229 | -0.387 | -1.01 | 0.303 | -0.0823 | -0.763 | 1.25 | 0.0123 | 1.57 | -0.258
5 | Cc1ccc(S[C@]2(C(=O)NCC(C)C)CC(=O)N(C(C)C)[C@@H]2c2ccc(CO)cc2)cc1 | -0.163 | 0.623 | -0.283 | 0.0333 (inactive) | -0.255 | -0.163 | 0.747 | 0.301 | -0.311 | -0.749 | -0.589 | -0.522 | -1.15 | 0.259 | -0.267 | -1.48 | 0.259 | 0.206 | 0.69 | -0.477
6 | NC(=O)NCC#Cc1ccc2c(c1)[C@]1(C(=O)N2)[C@H](c2ccc(OCCO)cc2)N2[C@H](c3ccccc3)[C@H](c3ccccc3)OC(=O)[C@H]2[C@@H]1C(=O)Nc1nc2ccccc2s1 | 0.339 | 0.173 | -0.0355 | -0.883 (inactive) | -0.132 | -0.0629 | 0.0165 | 0.966 | 0.436 | -0.112 | 0.175 | 0.0806 | -0.609 | 0.123 | 0.0616 | 0.0886 | 0.923 | -0.292 | -2.17 | -0.609
7 | COCCOC(=O)N1C(=O)[C@@]2(c3cc(C#CCCO)ccc31)[C@H](c1ccccc1OCCO)N1[C@H](c3ccccc3)[C@H](c3ccccc3)OC(=O)[C@H]1[C@@H]2C(=O)NC[C@H](O)c1ccccc1 | 0.482 | 1.38 | 0.25 | 0.0022 (inactive) | -0.0197 | -0.0753 | 0.204 | 2.15 | 0.35 | 1.31 | 0.524 | 0.859 | 2.02 | 0.907 | 1.07 | 0.756 | 1.5 | 1.7 | 0.891 | 1.61
8 | C=C[C@H](OC)[C@@H](OC(=O)Nc1ccc(OC)cc1)c1ccc(OC)c(O)c1 | -0.358 | -0.557 | -2.02 | -0.403 (inactive) | -0.374 | -0.181 | 0.633 | -0.844 | 0.0191 | -0.667 | -2.31 | -2.17 | -1.22 | -1.3 | 0.7 | -2.93 | -0.823 | -1.23 | 1.19 | -1.75

Reference: PubChem BioAssay
